Assay [1] is described as follows: qHTS RealTime-Glo MT Cell Viability Assay in HEK293 cells - 8 hour (AID 1224887). Also: top concentration of the series differs between compounds; nearly all actives have a fitted effect of over 50% in size. The method, boiled down:
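HEK293 + NanoLuc + prosubstrate, 600 cells/well; 5 h, 37 C/5% CO2; compound 23 nL in DMSO by pintool; 37 C; luminescence read at 0, 8, 16, 24, 32 and 40 h time points.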
Background: qHTS replaces the single test concentration by a dilution series.

Assay [2] can be described thus: A CellTox Green Cytotoxicity Assay to monitor cytotoxicity in HEK293 cells - 16 hour (AID 1224888). Also: nearly all actives have a fitted effect of over 35% in size. The method, boiled down:
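Tox21 screen in HEK293: membrane-impermeant cyanine dye fluoresces on binding dead-cell DNA; compound pinned 5 h post-seeding, plates held at 37 C, signal read repeatedly through 40 h.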

Assay [3] can be described thus: qHTS RealTime-Glo MT Cell Viability Assay in HepG2 cells - 0 hour (AID 1224889). Also: nearly all actives have a fitted effect of over 50% in size. Summed up: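 Compound treatment began 5 h after plating HepG2 cells (600/well) with NanoLuc luciferase and prosubstrate. Plates stayed at 37 C for 40 h; luminescence was captured at six time points, 0 h through 40 h.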
A short description of assay [4]: A CellTox Green Cytotoxicity Assay to monitor cytotoxicity in HepG2 cells - 8 hour (AID 1224890). Also: nearly all actives have a fitted effect of over 45% in size. The method, boiled down: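 Measurements at 0, 8, 16, 24, 32 and 40 h of treatment captured CellTox Green fluorescence in HepG2 cells that had been co-plated with reagent and preincubated 5 h at 37 C/5% CO2.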
A short description of assay [5]: qHTS assay to identify small molecule antagonists of the estrogen receptor alpha (ER-alpha) signaling pathway using the BG1 cell line in the presence of 0.1 nM 17-beta-estradiol - cell viability counter screen (AID 1259241). Also: nearly all actives have a fitted effect of over 40% in size. Summed up: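 Cells were plated and left 24 hr, compounds in DMSO were pinned in, 17beta-estradiol was added to 0.1 nM final, and after 22 hr CellTiter-Fluor reagent was added for 30 min before fluorescence was read.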

Assay [6] can be described thus: qHTS assay to identify small molecule antagonists of the androgen receptor (AR) signaling pathway using the MDA cell line in the presence of 0.5 nM R1881 - cell viability counter screen (AID 1259242). Also: nearly all actives have a fitted effect of over 45% in size. Summed up:
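Concentration-response screen of compounds for toxicity in MDA-kb2 reporter cells: 16 hr at 37C with 0.5 nM R1881, endpoint live-cell protease fluorescence measured in the reporter wells.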

Assay [7] addresses Androgen receptor (Homo sapiens) (UniProt P10275). Kind of assay: qHTS assay to identify small molecule antagonists of the androgen receptor (AR) signaling pathway using the MDA cell line in the presence of 0.5 nM R1881 (AID 1259243). Also: nearly all actives have a fitted effect of over 50% in size. The method, boiled down: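 With R1881 held at 0.5 nM (final), compound effects on MMTV-luciferase expression in MDA-kb2 cells were scored by luminescence after a 16 hr, 37C incubation.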

The nature of assay [8]: qHTS assay to identify small molecule agonists of the sonic hedgehog signaling (Shh) pathway - cell viability counter screen (AID 1259366). Also: nearly all actives have a fitted effect of over 50% in size. Summed up:
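Cells are plated at 2,000 per well and left 4hr at 37C, 5% CO2 before compound addition. After 23hr of treatment, CellTiter-Fluor reagent is added for 1hr at 37C and fluorescence is measured.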

Assay [9] can be described thus: qHTS assay to identify small molecule antagonists of the sonic hedgehog signaling (Shh) pathway - cell viability counter screen (AID 1259367). Also: nearly all actives have a fitted effect of over 55% in size. The method, boiled down:
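Tox21 library chemicals were tested on a Gli1-Luc NIH/3T3 clone (2,000 cells/well) stimulated by conditioned medium; viability was quantified as fluorescence from CellTiter-Fluor reagent added at 23 hr.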

Assay [10] can be described thus: qHTS assay to identify small molecule agonists of the sonic hedgehog signaling (Shh) pathway (AID 1259368; calls by dose curve;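 also: NIH/3T3-derived 3T3Gli1-Luc cells carrying a stable Gli1-driven firefly luciferase reporter; series mostly up to about 92 µM; nearly all actives have a fitted effect of over 15% in size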). Summed up: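 Hedgehog pathway agonism scored by increased firefly luciferase luminescence in 3T3Gli1-Luc cells treated 24 hr at 37 C; detection used a 30 min room-temperature reagent incubation.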
Assay [11] in a line: qHTS assay to identify small molecule antagonists of the sonic hedgehog signaling (Shh) pathway (AID 1259369; calls by dose curve; also: nearly all actives have a fitted effect of over 45% in size). The method, boiled down: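 NIH/3T3 stable Gli1-Luc clone, 2,000 cells/well, 4hr settle; cpd + conditioned medium 24hr; Luc reagent 30min RT; luminescence.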
Assay [12] has as its target Estrogen receptor beta (Homo sapiens) (UniProt Q92731). Kind of assay: qHTS assay to identify small molecule agonists of the estrogen receptor beta (ER-beta) signaling pathway (AID 1259377; active = well fitted activation curve with a large enough effect in the signal ratio in the repeat runs, not every such curve was filed as active; the % refers to the signal ratio). The method, boiled down: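 Agonist mode cell assay in GripTite HEK293T cells expressing an ER-beta fusion that drives beta-lactamase from an Upstream Activator Sequence; 16 hr compound exposure at 37C, then 2 h LiveBLAzer B/G FRET substrate at room temperature, fluorescence read-out.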

The target is the same in assay [13]. Kind of assay: qHTS assay to identify small molecule antagonists of the estrogen receptor beta (ER-beta) signaling pathway (AID 1259378; active = well fitted inhibition curve with a large enough effect in the signal ratio in the repeat runs, not every such curve was filed as active; the % refers to the signal ratio). Summed up: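 ER-beta-UAS-bla HEK293T cells in 2% charcoal-stripped FBS medium treated with compound plus 1nM final 17-beta-estradiol for 16 hr at 37C. Beta-lactamase reporter read by FRET substrate fluorescence after 2 hours at room temperature.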

Assay [14] is described as follows: qHTS assay to identify small molecule agonists of the estrogen receptor beta (ER-beta) signaling pathway - cell viability counter screen (AID 1259380). Also: nearly all actives have a fitted effect of over 30% in size. Also: potency is read from the fitted curve at half-maximal effect. Summed up:
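Measured: luminescence from CellTiter-Glo after 30 min at room temperature, added to wells already read for the LiveBLAzer FRET reporter (2 hr substrate); ER-beta-UAS-bla HEK293T cells had 16 hr compound treatment at 37C, 5% CO2.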

Assay [15] addresses Androgen receptor (Homo sapiens) (UniProt P10275). Kind of assay: qHTS assay to identify small molecule agonists of the androgen receptor (AR) signaling pathway in the presence of an antagonist (AID 1259381; calls by dose curve; also: nearly all actives have a fitted effect of over 15% in size). Summed up: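 Luminescent ONE-Glo read, 30min at room temperature, follows 16hr compound exposure (15 concentrations) of MDA-kb2 cells at 37C, 0% CO2, with nilutamide added at 3.0uM final.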

Assay [16] in a line: qHTS assay to identify small molecule HDAC inhibitors (AID 1259364).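 Also: wild-type HCT-116 cells with endogenous class I/II HDAC activity; top concentration of the series differs between compounds; nearly all actives have a fitted effect of over 45% in size.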 Summed up:
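Screening used wild-type human colon HCT-116 cells incubated overnight, dosed with compounds for 2 hours, and assayed with a homogeneous luminogenic HDAC I/II reagent for 30 minutes at room temperature.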

Assay [17] is described as follows: qHTS assay to identify small molecule HDAC inhibitors - cell viability counter screen (AID 1259365). The method, boiled down:
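Counter screen in wild-type HCT-116 cells: compounds dissolved in DMSO are pin-transferred onto overnight-plated cells and left 2hr at 37C. ATP-based CellTiter-Glo luminescence then measures viable cells.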

For assay [18], the target named is Estrogen receptor (Homo sapiens) (UniProt P03372). Kind of assay: qHTS assay to identify small molecule antagonists of the estrogen receptor alpha (ER-alpha) signaling pathway using the BG1 cell line in the presence of 0.1 nM 17-beta-estradiol (AID 1259244). Also: nearly all actives have a fitted effect of over 50% in size. Summed up: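 Compounds were tested against 0.1 nM (final) 17beta-estradiol in VM7Luc4E2 cells, which express full-length ER-alpha and an ERE-luciferase reporter; luminescence was recorded following 22 h exposure.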

Assay [19] is described as follows: qHTS assay to identify small molecule agonists of the androgen receptor (AR) signaling pathway in the presence of an antagonist - cell viability counter screen (AID 1259379).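 Also: MDA-kb2 human breast cancer cells carrying an MMTV luciferase reporter; series mostly up to about 92 µM; nearly all actives have a fitted effect of over 25% in size.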 The method, boiled down:
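MDA-kb2 viability measured by CellTiter-Fluor fluorescence in the same wells as the luciferase signal; nilutamide 3.0uM final; 15-point compound titration; 16 hr at 37C.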

Assay [20] is described as follows: qHTS assay to identify small molecule phospholipidosis (PLD) inducers (AID 1259344; active = well fitted curve in the direction sought with a large enough effect; an effect the other way counts as inactive or inconclusive). The method, boiled down: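 Image-based: LipidTOX Red pit count/intensity per well and per cell; HepG2, 24 h compound at 37 C, PFA fixation, Hoechst counterstain.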

Values without a mark were called inactive. Results filed as inconclusive are left out. Activity calls are given as the source filed them. Unless noted, calls follow the shape of the dose curve; as a rule, active = well fitted curve in the direction sought with a large enough effect in the repeat runs; inconclusive = weak or mixed curves; inactive = no such curve, though single readings can be large; an effect the other way counts as inactive or inconclusive.
% is scaled to controls: 0 for no effect and ±100 for the full control effect.

Estrogen receptor beta (Homo sapiens), sequence (Q92731 whole entry, looked up, the tested form may be a part): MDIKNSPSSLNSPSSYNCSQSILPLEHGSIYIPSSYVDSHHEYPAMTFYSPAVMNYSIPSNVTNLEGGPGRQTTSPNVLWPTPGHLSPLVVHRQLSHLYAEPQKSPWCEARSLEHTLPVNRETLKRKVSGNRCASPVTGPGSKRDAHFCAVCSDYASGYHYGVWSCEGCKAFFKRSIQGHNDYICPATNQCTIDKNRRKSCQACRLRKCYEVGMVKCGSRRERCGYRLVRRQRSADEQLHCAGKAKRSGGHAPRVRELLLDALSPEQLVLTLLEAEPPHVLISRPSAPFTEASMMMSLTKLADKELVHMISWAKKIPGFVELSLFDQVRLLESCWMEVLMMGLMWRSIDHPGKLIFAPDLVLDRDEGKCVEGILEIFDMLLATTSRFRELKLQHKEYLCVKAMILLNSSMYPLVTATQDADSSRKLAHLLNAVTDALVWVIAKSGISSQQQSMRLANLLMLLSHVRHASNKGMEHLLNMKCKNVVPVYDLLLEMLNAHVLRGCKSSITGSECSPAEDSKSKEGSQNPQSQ
Androgen receptor (Homo sapiens), sequence (P10275 whole entry, looked up): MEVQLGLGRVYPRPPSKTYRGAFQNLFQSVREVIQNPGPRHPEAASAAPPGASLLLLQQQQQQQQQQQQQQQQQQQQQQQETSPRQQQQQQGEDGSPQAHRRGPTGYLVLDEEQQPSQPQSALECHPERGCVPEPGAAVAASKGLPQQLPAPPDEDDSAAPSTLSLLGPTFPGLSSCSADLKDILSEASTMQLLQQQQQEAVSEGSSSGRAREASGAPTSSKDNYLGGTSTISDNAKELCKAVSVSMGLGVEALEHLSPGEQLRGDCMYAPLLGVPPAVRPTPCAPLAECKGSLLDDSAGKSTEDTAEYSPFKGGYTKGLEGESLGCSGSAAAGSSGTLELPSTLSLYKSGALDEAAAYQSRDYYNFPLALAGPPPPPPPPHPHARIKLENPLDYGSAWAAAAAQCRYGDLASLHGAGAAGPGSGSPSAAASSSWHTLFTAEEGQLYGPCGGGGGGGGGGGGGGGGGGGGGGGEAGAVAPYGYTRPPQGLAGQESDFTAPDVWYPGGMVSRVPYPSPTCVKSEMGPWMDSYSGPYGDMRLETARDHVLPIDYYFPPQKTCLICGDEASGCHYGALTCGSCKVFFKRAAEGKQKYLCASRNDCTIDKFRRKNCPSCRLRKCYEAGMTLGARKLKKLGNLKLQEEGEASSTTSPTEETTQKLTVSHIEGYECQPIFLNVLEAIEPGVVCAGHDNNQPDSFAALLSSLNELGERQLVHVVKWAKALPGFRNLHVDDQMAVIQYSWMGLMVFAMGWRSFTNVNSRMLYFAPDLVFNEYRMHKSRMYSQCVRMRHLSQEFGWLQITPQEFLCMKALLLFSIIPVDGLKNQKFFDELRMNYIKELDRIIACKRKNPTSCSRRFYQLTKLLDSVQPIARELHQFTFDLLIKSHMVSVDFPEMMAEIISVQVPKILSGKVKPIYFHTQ
Estrogen receptor (Homo sapiens), sequence (P03372 whole entry, looked up): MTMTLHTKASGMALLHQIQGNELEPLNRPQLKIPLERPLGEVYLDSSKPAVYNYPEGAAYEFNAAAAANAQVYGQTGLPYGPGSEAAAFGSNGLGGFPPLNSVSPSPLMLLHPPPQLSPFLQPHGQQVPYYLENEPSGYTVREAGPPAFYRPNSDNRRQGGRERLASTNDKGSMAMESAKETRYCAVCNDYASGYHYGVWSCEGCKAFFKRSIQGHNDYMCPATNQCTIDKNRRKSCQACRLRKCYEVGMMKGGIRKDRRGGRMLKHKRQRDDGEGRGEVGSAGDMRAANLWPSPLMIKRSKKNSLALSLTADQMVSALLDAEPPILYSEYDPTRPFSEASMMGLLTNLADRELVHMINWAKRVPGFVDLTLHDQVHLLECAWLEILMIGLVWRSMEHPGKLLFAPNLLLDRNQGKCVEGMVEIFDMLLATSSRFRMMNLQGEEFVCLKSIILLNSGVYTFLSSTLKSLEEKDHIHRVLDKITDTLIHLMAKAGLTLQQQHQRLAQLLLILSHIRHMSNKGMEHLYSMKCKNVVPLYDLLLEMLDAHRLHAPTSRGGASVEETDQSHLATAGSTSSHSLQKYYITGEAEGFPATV

For the molecule `CCCCNc1ccc(NCCCC)c2c1C(=O)c1ccccc1C2=O`, the activity change, negative = cytotoxicity is 3.79% [at 15.8 µM] in assay [1], 1.94% [at 15.8 µM] in [3], -14.1% [at 19 µM] in assay [5] and 6.16% [at 19 µM] in assay [14]. Also, the activity change in assay [2] was 0.839% [at 15.8 µM, stronger effect = higher value]; in assay [10], -0.26% [at 18.9 µM, stronger effect = higher value]. For the same molecule, the cytotoxicity increase in assay [4] was -2.69% [at 15.8 µM]. Also, the viability change, negative = cytotoxic in assay [6] was -9.45% [at 19 µM]; in assay [8], -17.5% [at 19 µM]; in assay [9] it was -12.9% [at 19 µM]. Also, the activity, negative = inhibition in [7] is -3.08% [at 19 µM]; in assay [13] it was 17.4% [at 19 µM]. The activity change, negative = inhibition in assay [11] was -20.1% [at 19 µM]. For the same molecule, the activation in assay [12] was -2.22% [at 19 µM]; in assay [15] it was -0.623% [at 19 µM].

In the case of `Clc1cccc(Cl)n1`, the Potency entry in assay [1], in assay [2], in assay [3], in [4], in assay [5] and in assay [6] was “inactive” each time. The Potency entry in assay [7], in [16], in [17], in assay [8], in assay [9] and in [10] was “inactive” throughout. Besides, the Potency entry in assay [11], in [14] and in assay [15] was “inactive” in each case.

For `O=C1OCc2ccccc21`, the Potency result in [1], in assay [2], in [3], in assay [4], in assay [5] and in assay [6] was “inactive” each time. For the same molecule, the Potency entry in [7], in assay [18], in [16], in [17], in assay [8] and in assay [9] was “inactive” each time. Also, the Potency entry in [10], in [11], in [13], in [14] and in assay [15] was “inactive” in each case. Further, the molecule was classed as inactive in assay [12].

As to `CC1CCC(C(C)(C)O)CC1` (stereo not drawn), the Potency result in [1], in assay [2], in assay [3], in assay [4], in assay [5] and in [6] was “inactive” each time. The Potency entry in assay [7], in assay [16], in assay [17], in assay [8], in [9] and in [10] was “inactive” throughout. Moreover, the Potency entry in assay [11], in [19], in assay [14] and in [15] was “inactive” throughout.

In the case of `O=C(O)C[C@H](O)C[C@H](O)/C=C/c1c(C2CC2)nc2ccccc2c1-c1ccc(F)cc1`, the activity change, negative = cytotoxicity was 5.42% [at 15.8 µM] in [1]; -0.353% [at 15.8 µM] in assay [3]; 6.55% [at 19 µM] in [5]; 0.738% [at 19 µM] in assay [17]; 0.182% [at 19 µM] in assay [19]. Further, the activity change was 2.31% [at 15.8 µM, stronger effect = higher value] in assay [2] and -2.24% [at 18.9 µM, stronger effect = higher value] in [10]. Moreover, in assay [4], the cytotoxicity increase was -9.83% [at 15.8 µM]. Moreover, the values for the viability change, negative = cytotoxic in [6], in assay [8] and in assay [9] were -6.18% [at 19 µM], -7.99% [at 19 µM] and -0.451% [at 19 µM], respectively. In assay [7], the activity, negative = inhibition was 31.2% [at 19 µM]. The results for the activity change, negative = inhibition in [18], in assay [16] and in assay [11] were 17.2% [at 19 µM], -0.0181% [at 19 µM] and -28% [at 19 µM], respectively. For the same molecule, in assay [20], the Potency result was “inactive”. Moreover, the Potency in assay [14] is 3.26 µM (active). In assay [15], the activation was -0.267% [at 19 µM].

Turning to `CCCCCCCCCCCCS(=O)(=O)Cl`, the activity change, negative = cytotoxicity is 8.12% [at 15.8 µM] in assay [1]; -8.49% [at 15.8 µM] in [3]; -4% [at 19 µM] in assay [5]; -1.8% [at 19 µM] in assay [17]; 2.74% [at 19 µM] in [19]. Moreover, the activity change in assay [2] is 2.57% [at 15.8 µM, stronger effect = higher value]; in assay [10], 0.0807% [at 18.9 µM, stronger effect = higher value]. Besides, the cytotoxicity increase in assay [4] was -21% [at 15.8 µM]. The figures for the viability change, negative = cytotoxic in assay [6], in assay [8] and in [9] were -2.53% [at 19 µM], -2.48% [at 19 µM] and -1.82% [at 19 µM], respectively. Moreover, the activity, negative = inhibition in assay [7] was 0.127% [at 19 µM]; in assay [13], -20.1% [at 19 µM]. The activity change, negative = inhibition in assay [16] was -0.19% [at 19 µM]; in assay [11], 18.4% [at 19 µM]. The activation in assay [15] is 1.48% [at 19 µM].

Regarding `C=C(C)CCO`, the Potency result in [1], in assay [2], in assay [3], in assay [4], in assay [5] and in [6] was “inactive” in each case. Also, the Potency result in assay [7], in [18], in assay [16], in [17], in assay [8] and in assay [9] was “inactive” in each case. Further, the Potency result in assay [10], in assay [19] and in assay [14] was “inactive” throughout.

Values taken from PubChem BioAssay (Tox21).
